The source made the active and inactive calls.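 The calls were made as follows, unless noted: active = fluorescence slope higher than the sample average by over 3 SD (cut at about -0.22 in these data, passing the limit was not always enough); inactive = the rest.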
Key:
[1] = inhibitors of TNFa-induced NFkB p65 translocation, primary screen, imaging, HUVEC, MLSMR starter and 10KST1 sets (AID 438;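 active = inhibition above 20% together with a positive visual image hit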;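 also: compound added about 3h40 before a 20 min TNFalpha stimulation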;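 as to inhibition: signal is the nuclear over cytoplasmic p65 intensity ratio per well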); conditions: HUVEC TNFa-induced p65 nuclear translocation; cell count: measured here: nuclei count (cytotoxicity indicator), at 2.08 µM unless noted; inhibition: at 2 µM, stronger effect = higher value unless noted
[2] = inhibitors of E-selectin induction by TNFa, primary screen, imaging, HUVEC, immunofluorescence, MLSMR starter and 10KST1 sets (AID 487;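 active = visually confirmed hit in the image check and inhibition above 20%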;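 as to inhibition: signal is fraction of cell area covered by stained E-selectin grains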;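 as to nuclei count: 100% = median nuclei count of all wells on the same plate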); conditions: HUVEC TNFalpha-induced E-selectin immunofluorescence imaging, at 2 µM; inhibition: stronger effect = higher value; nuclei count: measured here: cell number, toxicity
[3] = DUSP6 inhibitors restoring Erk phosphorylation by chemical complementation, primary imaging in DUSP6-transfected HeLa (AID 609;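 active = compounds giving at least 50% inhibition in the cell-based MKP-3 phosphatase rescue imaging test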;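 as to inhibition: phospho-Erk level distribution per well compared with pooled transfected vehicle control wells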); conditions: HeLa MKP-3 transfected, phospho-Erk imaging KS statistic, at 10 µM
[4] = target: Dual specificity protein phosphatase 6 (Homo sapiens) (UniProt Q16828); assay: as above; conditions: HeLa MKP-3 transfected, phospho-Erk imaging KS statistic, at 10 µM, stronger effect = higher value
Sequence of Dual specificity protein phosphatase 6 (Homo sapiens) (Q16828 whole entry, looked up): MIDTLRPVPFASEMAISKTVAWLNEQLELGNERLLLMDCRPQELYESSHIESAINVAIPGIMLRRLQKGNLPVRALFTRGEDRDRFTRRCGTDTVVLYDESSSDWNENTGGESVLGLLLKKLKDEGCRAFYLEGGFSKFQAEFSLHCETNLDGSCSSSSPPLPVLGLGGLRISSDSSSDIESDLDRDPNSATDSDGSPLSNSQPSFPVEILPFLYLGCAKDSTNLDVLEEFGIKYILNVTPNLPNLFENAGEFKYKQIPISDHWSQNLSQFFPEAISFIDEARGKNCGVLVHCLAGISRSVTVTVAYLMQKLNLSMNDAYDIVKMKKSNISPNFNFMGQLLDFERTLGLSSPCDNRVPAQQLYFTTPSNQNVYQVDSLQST

[5] = target: Voltage-gated potassium channel subunit beta-2 (Rattus norvegicus) (UniProt P62483); assay: KvBeta enzyme negative modulators, primary screen, biochemical, NADPH fluorescence (AID 622); conditions: recombinant KvBeta, 4-cyanobenzaldehyde reduction, at 10 µM, stronger effect = higher value;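 also: slope of raw intensity against log time taken from 70 to 1610 s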
Sequence of Voltage-gated potassium channel subunit beta-2 (Rattus norvegicus) (P62483 whole entry, looked up): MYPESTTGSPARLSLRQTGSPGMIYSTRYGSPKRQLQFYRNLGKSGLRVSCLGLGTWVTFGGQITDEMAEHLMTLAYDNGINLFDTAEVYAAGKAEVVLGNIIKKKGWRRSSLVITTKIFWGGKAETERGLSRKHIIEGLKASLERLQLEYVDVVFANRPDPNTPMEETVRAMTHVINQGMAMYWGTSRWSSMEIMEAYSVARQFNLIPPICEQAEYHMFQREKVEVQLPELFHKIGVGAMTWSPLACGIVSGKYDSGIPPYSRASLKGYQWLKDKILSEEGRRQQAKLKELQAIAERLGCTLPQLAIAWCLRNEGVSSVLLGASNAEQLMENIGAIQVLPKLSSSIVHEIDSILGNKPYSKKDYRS

[6] = target: Voltage-gated potassium channel subunit beta-2 (Rattus norvegicus) (UniProt P62483); assay: KvBeta positive modulators, primary screen, biochemical, NADPH fluorescence (AID 623;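 active = NADPH fluorescence slope more negative than the mean of all samples by about 3 SD, 99.7% confidence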;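 also: fluorescence intensity change per second fitted from 20 to 320 s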); conditions: Recombinant KvBeta, NADPH fluorescence decrease slope, 10 min; at 10 µM; stronger effect = lower value
[7] = target: Muscarinic acetylcholine receptor M4 (Homo sapiens) (UniProt P08173); assay: compounds altering M4/GIRK thallium flux, either direction, primary screen, M4 allosteric agonist project, cell-based, HEK293 M4/GIRK, BTC-AM (AID 625;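 active = fluorescence slope after compound addition differing from the mean of all tested samples at 99.7% confidence, mostly higher but some lower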;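 also: thallium influx through GIRK channels coupled to M4 in HEK293 cells with BTC-AM dye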); conditions: at 10 µM, actives lie on both sides
Sequence of Muscarinic acetylcholine receptor M4 (Homo sapiens) (P08173 whole entry, looked up): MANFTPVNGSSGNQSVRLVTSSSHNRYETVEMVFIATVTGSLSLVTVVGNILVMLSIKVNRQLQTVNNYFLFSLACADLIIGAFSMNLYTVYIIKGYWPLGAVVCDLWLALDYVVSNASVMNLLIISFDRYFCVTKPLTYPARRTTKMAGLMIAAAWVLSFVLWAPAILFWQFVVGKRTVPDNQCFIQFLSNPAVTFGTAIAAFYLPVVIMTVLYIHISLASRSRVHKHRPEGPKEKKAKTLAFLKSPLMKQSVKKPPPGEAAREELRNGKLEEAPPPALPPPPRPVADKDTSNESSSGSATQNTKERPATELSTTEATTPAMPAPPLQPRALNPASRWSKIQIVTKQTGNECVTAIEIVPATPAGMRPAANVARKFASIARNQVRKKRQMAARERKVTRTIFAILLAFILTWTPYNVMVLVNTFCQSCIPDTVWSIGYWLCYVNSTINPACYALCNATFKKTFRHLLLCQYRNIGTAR

[8] = inhibitors of larval lipid processing in zebrafish, primary screen, whole organism, PED6 fluorescence, gall bladder and intestine (AID 686;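 active = a full or partial loss of lipid-probe fluorescence in the fish gall bladder, intestine or both, judged by eye; inactive = no fluorescence loss, or compound toxic to the fish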;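 also: larvae 5 to 7 days old with five fish per well; signal comes from phospholipase A2 cleavage of quenched PED6 carried via bile; overnight exposure to compound and PED6 before scoring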); conditions: Zebrafish larvae PED6 lipid processing, fluorescence scoring
[9] = inhibitors of Chlamydomonas gravitaxis, primary screen, whole organism, Chlamydomonas reinhardtii, WT vs cilia-less mutant, absorbance, 96-well (AID 463189;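 active = inhibition at or above 50% relative to wild type and mutant plate controls; inactive = inhibition below 50%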;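 also: 0% = wild type cc124 cells in DMSO and 100% = ciliumless bld1 mutant cells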); conditions: OD600 absorbance, 2 days, at 10 µM, stronger effect = higher value
[10] = inhibitors of mutant huntingtin aggregation, primary screen, imaging, exon1htt(103Q)mCFP cells, high-content imaging (AID 483;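 active = visual image review flags a hit and inhibition of aggregation exceeds 20%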;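 also: compound exposure lasted 3 days before fixation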;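 as to nuclei count: percent of the per-plate median nuclei count of sample wells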); conditions: exon1htt(103Q)mCFP cell line, aggregate imaging, at 2 µM; inhibition of aggregation: stronger effect = higher value; nuclei count: measured here: cell count, toxicity
[11] = target: Alpha-2C adrenergic receptor (Homo sapiens) (UniProt P18825); assay: modulators of alpha2C/GIRK thallium flux, primary screen, cell-based, HEK293 alpha2C/GIRK1/2 (AID 624;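 active = fluorescence slope after compound addition differing from the mean of all screened samples at 99.7% confidence, in either direction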;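 also: slope of fluorescence ratio to pre-addition baseline per second over 15 to 24 s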); conditions: thallium flux BTC fluorescence, at 10 µM, actives lie on both sides
Sequence of Alpha-2C adrenergic receptor (Homo sapiens) (P18825 whole entry, looked up): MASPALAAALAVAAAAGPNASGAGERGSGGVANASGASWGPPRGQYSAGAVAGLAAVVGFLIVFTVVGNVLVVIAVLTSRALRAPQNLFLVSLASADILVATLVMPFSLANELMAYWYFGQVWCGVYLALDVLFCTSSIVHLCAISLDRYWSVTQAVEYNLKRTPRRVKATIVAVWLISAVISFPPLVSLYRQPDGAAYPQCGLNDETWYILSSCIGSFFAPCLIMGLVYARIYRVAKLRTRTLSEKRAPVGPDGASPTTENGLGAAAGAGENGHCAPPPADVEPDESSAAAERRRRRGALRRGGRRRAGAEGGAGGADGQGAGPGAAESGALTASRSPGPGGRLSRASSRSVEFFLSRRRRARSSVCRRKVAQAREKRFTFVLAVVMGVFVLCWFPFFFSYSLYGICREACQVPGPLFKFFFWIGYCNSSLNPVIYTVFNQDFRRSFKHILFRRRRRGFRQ

[12] = inhibitors of Sendai virus-induced IRF3 signaling, primary screen, TLR/RLR signaling modifier project, cell-based, Sendai virus stimulus, luciferase, 10K MLSCN set (AID 602276;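 active = inhibition at or above 50% at 10 µM; inactive = inhibition below 50%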;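 also: firefly luciferase from ISG56 promoter only with Renilla not read in this screen; 0% = Sendai virus plus DMSO and 100% = medium plus DMSO without virus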); conditions: HEK293 RL24 IRF3 luciferase reporter, at 10 µM, stronger effect = higher value
[13] = inhibitors of poly I:C-induced TLR3 signaling, primary screen, cell-based, poly I:C stimulus, luciferase, 10K MLSCN set (AID 602277;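 active = inhibition of the reporter signal at or above 50%; inactive = inhibition below 50%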); conditions: HEK293-TLR3 RL24 IRF3 luciferase reporter, at 10 µM, stronger effect = higher value
[14] = measured here: cell density z-score
[15] = measured here: nuclear c-Myc green intensity z-score
[16] = measured here: nuclear pErk red intensity z-score, stronger effect = higher value

SMILES: O=C(CN1CCN(CCO)CC1)Nc1ccc(Cl)cc1C(=O)c1ccccc1
- cell count [1]: 431
- inhibition [1]: -4% (inactive)
- inhibition [2]: -88.6% (inactive)
- nuclei count [2]: 154%
- z-score [3, 14]: 0.92
- z-score [3, 15]: -0.897
- z-score [3, 16]: 0.82
- inhibition [4]: 11.9% (inactive)
- fluorescence slope [5]: -0.465 (inactive)
- NADPH fluorescence slope [6]: -0.000121 (inactive)
- fluorescence slope [7]: 0.00435 (inactive)
- outcome [8]: inactive
- inhibition [9]: 12% (inactive)

SMILES: CCn1c(O)c(C(=O)CC2NCCc3ccccc32)c(=O)n(CC)c1=S (centres undefined)
- cell count [1]: 494
- inhibition [1]: -7.2% (inactive)
- inhibition [2]: -84.9% (inactive)
- nuclei count [2]: 120%
- z-score [3, 14]: -1.06
- z-score [3, 15]: -1.07
- z-score [3, 16]: 1.31
- inhibition [4]: 3.97% (inactive)
- fluorescence slope [5]: -0.399 (inactive)
- NADPH fluorescence slope [6]: -1.1e-05 (inactive)
- fluorescence slope [7]: 0.00707 (inactive)
- outcome [8]: inactive
- inhibition [9]: -9.64% (inactive)

SMILES: CCOC(=O)c1cc(C)n(CCc2cnc[nH]2)c1C
- cell count [1]: 561
- inhibition [1]: 2.4% (inactive)
- inhibition [2]: -44.2% (inactive)
- nuclei count [2]: 123%
- z-score [3, 14]: -1.19
- z-score [3, 15]: -0.0641
- z-score [3, 16]: 0.767
- inhibition [4]: -2.59% (inactive)
- fluorescence slope [5]: -0.47 (inactive)
- NADPH fluorescence slope [6]: -9.2e-05 (inactive)
- fluorescence slope [7]: 0.00519 (inactive)
- outcome [8]: inactive
- inhibition [9]: -3.61% (inactive)

SMILES: CCN1CCN(C(=O)COc2cc(=O)n(CC)c3ccccc23)CC1
- cell count [1]: 357
- inhibition [1]: 0% (inactive)
- inhibition of aggregation [10]: -14.7% (inactive)
- nuclei count [10]: 99.2%
- inhibition [2]: -7.3% (inactive)
- nuclei count [2]: 115%
- fluorescence slope [5]: -0.386 (inactive)
- NADPH fluorescence slope [6]: -4.3e-05 (inactive)
- slope [11]: 0.00614 (inactive)
- inhibition [12]: 3.27% (inactive)
- inhibition [13]: 36.3% (inactive)

SMILES: CN1CCc2c(c(N3CCCCC3)nc3n[nH]c(N)c23)C1
- cell count [1]: 496
- inhibition [1]: -17.1% (inactive)
- inhibition [2]: -154% (inactive)
- nuclei count [2]: 127%
- z-score [3, 14]: 1.06
- z-score [3, 15]: -1.56
- z-score [3, 16]: 0.455
- inhibition [4]: 21.4% (inactive)
- fluorescence slope [5]: -0.463 (inactive)
- NADPH fluorescence slope [6]: -8.3e-05 (inactive)
- fluorescence slope [7]: 0.00409 (inactive)
- outcome [8]: inactive
- inhibition [9]: -3.54% (inactive)

SMILES: C=CCOC(=O)C1=C(C)OC(N)=C(C#N)[C@@]12C(=O)N(CC(N)=O)c1ccccc12
- cell count [1]: 473
- inhibition [1]: -1.4% (inactive)
- inhibition [2]: -499% (inactive)
- nuclei count [2]: 193%
- z-score [3, 14]: 0.623
- z-score [3, 15]: -0.273
- z-score [3, 16]: 0.824
- inhibition [4]: 2.71% (inactive)
- fluorescence slope [5]: -0.441 (inactive)
- NADPH fluorescence slope [6]: -5.7e-05 (inactive)
- fluorescence slope [7]: 0.00506 (inactive)
- outcome [8]: inactive
- inhibition [9]: 1.7% (inactive)

SMILES: CC1(c2ccccc2)NCCN2C(=O)CSC21 (centres undefined)
- cell count [1]: 632
- inhibition [1]: 2.3% (inactive)
- inhibition [2]: 32.4% (inactive)
- nuclei count [2]: 147%
- z-score [3, 14]: 1.05
- z-score [3, 15]: -0.953
- z-score [3, 16]: -0.166
- inhibition [4]: 1.12% (inactive)
- fluorescence slope [5]: -0.477 (inactive)
- NADPH fluorescence slope [6]: -6.1e-05 (inactive)
- fluorescence slope [7]: 0.00532 (inactive)
- outcome [8]: inactive
- inhibition [9]: 8.43% (inactive)

From PubChem BioAssay
